Assay results published in PubChem BioAssay AID504833 (Johns Hopkins Ion Channel Center, 2011).
The whole screen tested about 2,500 compounds, of which about 2,200 (88%) were called active.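 How the source made its calls: active means primary screen active, with duplicate mean activation above negative control mean plus 3 SD (cut at about 11% in these data); inactive means the rest.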 So high a share suggests a set chosen from earlier hits. Only a sample is shown.

target: High affinity choline transporter 1 (Homo sapiens) (UniProt Q9GZV3); experiment: human choline transporter potentiators – cell-based, membrane potential dye, duplicate, confirmation (AID 504833); settings: CHT-expressing cells, membrane potential dye fluorescence (FDSS); at 10 µM; stronger effect = higher value; % of choline EC20–EC90 response window; HEK293 expressing CHT LV-AA mutant; choline added at its EC20
Sequence (Q9GZV3 whole entry, looked up): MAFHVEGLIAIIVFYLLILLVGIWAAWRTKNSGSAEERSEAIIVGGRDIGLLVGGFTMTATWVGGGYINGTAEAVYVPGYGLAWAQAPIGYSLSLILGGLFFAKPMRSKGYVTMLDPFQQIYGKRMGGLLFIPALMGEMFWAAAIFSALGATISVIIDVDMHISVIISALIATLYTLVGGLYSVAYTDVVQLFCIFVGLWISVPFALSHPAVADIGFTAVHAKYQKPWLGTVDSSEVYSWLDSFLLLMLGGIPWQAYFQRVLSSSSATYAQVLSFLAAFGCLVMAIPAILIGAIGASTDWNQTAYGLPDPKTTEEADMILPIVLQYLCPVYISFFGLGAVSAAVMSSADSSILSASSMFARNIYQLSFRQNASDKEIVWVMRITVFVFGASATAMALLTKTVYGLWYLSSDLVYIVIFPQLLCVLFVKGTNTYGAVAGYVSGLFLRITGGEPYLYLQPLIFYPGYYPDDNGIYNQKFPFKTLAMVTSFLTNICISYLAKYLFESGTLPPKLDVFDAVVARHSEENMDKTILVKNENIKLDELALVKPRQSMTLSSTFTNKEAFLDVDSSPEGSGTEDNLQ

activation, inactive:
CC1=CC(C)(C)N(C(=O)CSc2nnc(-c3ccccc3)o2)c2ccc(C)cc21 7.25%
Cc1nc2c(-c3ccccc3)c(C)[nH]n2c(=O)c1Cl 8.04%
COc1ccccc1NC(=O)CSc1nnc(-c2ccoc2C)n1CCc1ccccc1 3.73%
COc1ccc2nc(/N=C(\N)NC(=O)Nc3ccccc3)nc(C)c2c1 6.06%
Cc1c(C)c2c(OCC(=O)N[C@@H](C(=O)O)c3ccccc3)cc3c(c2oc1=O)CCC(C)(C)O3 7.79%
Cc1ccccc1C(=O)NCC(c1ccco1)N1CCc2ccccc21 (stereo not drawn) 9.36%
O=C(C1=C(O)C(=O)N(Cc2ccccc2)C1c1ccco1)c1ccco1 (stereo not drawn) 9.6%
O=C(COC(=O)C1CCN(S(=O)(=O)c2ccc3c(c2)OCCO3)CC1)Nc1ccccc1OC(F)F 4.44%
CCN1/C(=C/c2ccc3ccc(C)cc3[n+]2CC)Sc2ccccc21 3.38%
Cc1ccc(C(=O)c2ccc(N3CCN(C)CC3)c([N+](=O)[O-])c2)cc1 9.27%

activation, active:
CCn1c(/C=C/Nc2ccccc2)[n+](CC)c2ccc(C(=O)OCC(F)(F)F)cc21 68.4%
CCCCN(CCCC)CC(O)Cn1c2ccccc2c(=O)c2ccccc21 (stereo not drawn) 44.6%
CC(=O)c1ccccc1OCc1ccc(C(=O)c2ccccc2)cc1 25%
Cc1ccc(-n2c(C)cc(/C=N\NC(=O)CC(=O)NC(C)C)c2C)cc1 33.2%
Cc1nc2ccccc2c(=O)n1CCCn1ccnc1 22.6%
COc1cccc(C(=O)NC(=O)Nc2nc(C)cc(C(F)(F)F)n2)c1 49.4%
C=CCNc1nnc(C)c2ccccc12 55.7%
Cc1nnc(-c2ccc(Oc3ccc(C)c(C)c3)c([N+](=O)[O-])c2)o1 15%
Cc1ccc2c(c1)N(CC(=O)N(Cc1ccccn1)Cc1ccco1)C(=O)C(C(C)C)O2 (stereo not drawn) 30.6%
CCCCn1c(N)c(N(CCC(C)C)C(=O)c2ccc(COc3ccccc3)o2)c(=O)[nH]c1=O 24.5%
Nc1scc[n+]1Cc1cccc2cccnc12 42.7%
COc1ccccc1NC(=O)CN(c1ccccc1OC)S(=O)(=O)c1ccccc1 12%
Clc1ccc(COn2c(-c3ccc(Cl)cc3Cl)nc3ncccc32)cc1 36.3%
Cc1cc(NC(=O)c2cnn3cccnc23)n(-c2ccccc2)n1 52.8%
CN1CCc2c(sc3c2c(NCc2ccco2)nc2nnnn23)C1 73.5%
CCOC(=O)c1cccnc1NC(=O)c1ccncc1 35.3%
CCCCCCCCCCOC(=O)Cn1c(COc2cccc(OC)c2)[n+](C)c2ccccc21 63.2%
Cc1c(CCOC(=O)CC23CC4CC(CC(C)(C4)C2)C3)sc[n+]1Cc1ccc([N+](=O)[O-])cc1 26.9%
COc1ccc2c(c1)cc1n2CCN=C1NN 49%
Nc1ccccc1SCc1cc([N+](=O)[O-])cc2c1OCOC2 33.2%
COc1nc(N=C(N)N)nc2c(C)cccc12 40.5%
COc1cc2c(cc1OC)C(c1cccc([N+](=O)[O-])c1)=NCC2 68.6%
COc1ccc(Cn2c(-c3ccc(Cl)cc3)c[n+]3ccccc23)cc1 73.3%
Cn1c(=O)[nH]c(=O)c2c1nc(N1CCN(CCO)CC1)n2CCSc1nc2ccccc2s1 69.4%
CCn1cc(S(=O)(=O)c2cccc(C)c2)c(=O)c2cc(F)c(N3CCN(C)CC3)cc21 52.5%
CCOC(=O)c1cn(CC)c2cc(F)c(F)cc2c1=O 50.9%
COC(=O)c1ccc(C(NC(=O)OCc2ccccc2)/C(C)=C/[C@@H](C)C(=O)NCc2ccc(OC)c(OC)c2)cc1 (stereo partly drawn) 22.6%
CC(Sc1nc2ccccc2c(=O)n1Cc1ccco1)C(=O)c1ccccc1 (stereo not drawn) 16.9%
C[C@H]1CCC(=O)N([C@H](CSc2ccccc2)Cc2ccccc2)CC1 12%
CN1CCN(c2nc(Nc3ccc(O)cc3)nc3ccccc23)CC1 44.2%
COc1cc2c(cc1OC)C(Nc1ccc(S(N)(=O)=O)cc1)=NC(C)(C)C2 71.7%
Cn1c(=NC(=O)c2cnccn2)sc2ccccc21 55.7%
CC(=O)N1CC[n+]2c(-c3ccc([N+](=O)[O-])cc3)csc21 38.1%
O=C(Nc1ccccc1N1CCN(c2ccccc2)CC1)c1cccc(F)c1 36.2%
C[C@]1(C(=O)NCCc2c[nH]c3ccccc23)C=C[C@@H](Cc2ccccc2)N1C(=O)c1ccccc1 10.8%
CCOc1ccc(C2c3[nH]c4ccccc4c3CCN2Cc2cccn2-c2ncccn2)cc1 (stereo not drawn) 17.1%
CCN1C(=NCCc2cccnc2)N[C@@H](c2ccccc2)[C@H](C(=O)OC)[C@H]1C 14%
Cc1cc(=O)oc2c(C)c(OC(C)C(=O)NC3CCN(Cc4ccccc4)CC3)ccc12 (stereo not drawn) 56.9%
Cc1nc(N=C(N)N)nc2c(C)cccc12 49.8%
CCCCCCCCCCOC(=O)Cn1c(COc2ccc(C)cc2)[n+](C)c2ccccc21 49.5%
CC(C)CC(COCc1ccc(Cl)cc1)N1CCN(C(=O)c2ccc(C(F)(F)F)cc2)CCC1=O (stereo not drawn) 33.6%
Cc1nnc(C)c2c(C)n(N)c(C)c12 19.2%
O=C1c2ccccc2C(=O)c2c1cccc2N1CCN(CCO)CC1 47.2%
O=C(Nc1ccncc1)c1ccc(Cl)c([N+](=O)[O-])c1 35.4%
CN1CCN(c2cc3c(cc2F)c(=O)c(C(=O)O)cn3CCF)CC1 63.4%
CCN1CCCC1CNC(=O)c1cc2c(=O)n(C)c3ccccc3c2n1C (stereo not drawn) 44.7%
COc1ccc(Nc2nnc(C)c3ccccc23)cc1 38.3%
CN(C)c1ccnc(Nc2ccc(F)cc2)c1C#N 52.3%
O=C(c1ccc(F)c(S(=O)(=O)N2CCOCC2)c1)N(CCc1ccccc1)Cc1ccccc1 19.7%
Cn1c(=O)n(Cc2ccco2)c(=N)c2c3c(sc21)CCCC3 30.6%
COC(=O)c1sc(C(F)(F)F)c(-c2ccccc2)c1S(=O)(=O)N(C)C 27.1%
Clc1ccc(C[n+]2cc(-c3ccc(Cl)cc3)n3c2CCC3)cc1 57.3%
CC1(C)Cc2c(sc3nc4n(c(=N)c23)CCCCC4)CO1 40.2%
Cc1cccn2c(=O)c3cc(C#N)c(=O)n(CCCN4CCOCC4)c3nc12 42.7%
CN(C)/C=C/C(=O)c1cnc2sccn2c1=O 42.8%
N#C/C(=C\c1ccc(-c2cccc([N+](=O)[O-])c2)o1)C(=O)NCCN1CCOCC1 15.6%
N#Cc1ccc(/C=C2\CCn3c2nc2cc(C(=O)O)ccc2c3=O)cc1 48.6%
COc1ccc(CC2c3cc(OC)c(OC)cc3CC[N+]2(C)CCC(=O)OCCCCCOC(=O)CC[N+]2(C)CCc3cc(OC)c(OC)cc3C2Cc2ccc(OC)c(OC)c2)cc1OC (stereo not drawn) 35.7%
CC(Nc1nc(N2CCN(CCO)CC2)nc2ccccc12)c1ccccc1 (stereo not drawn) 24.3%
COc1ccc(C(O)(C2CCCCC2)C(CN2CCCC2)c2ccccc2)cc1 (stereo not drawn) 35.9%
CN(C)c1cc(N)c2ccccc2n1 (tested in a mixture with another compound) 67.2%
CC(C)(C)Nc1nc(-c2ccccn2)nc2ccccc12 57.4%
COc1cc2nc(N3CCN(C(=O)[C@@H]4CCCO4)CC3)nc(N)c2cc1OC 43%
Cn1c(=O)n(C)c2cc(C(=O)Nc3ccc4c(c3)OCO4)ccc21 43.2%
O=C(NCCC1=CCCCC1)C1CCN(Cc2cnn(-c3ccccc3)c2-n2cccc2)CC1 29.7%
O=[N+]([O-])c1ccc(N2CCNCC2)cc1NCc1cccnc1 52.9%
Cc1ccc(C(=O)C[n+]2cc(-c3ccccc3)n3c2CCCCC3)cc1 43.1%
Cc1ccc(-n2c(SCC(=O)N3c4ccccc4Sc4ccccc43)nnc2-c2ccncc2)cc1 21.6%
CCN1CCN(c2ccc([N+](=O)[O-])cc2C(=O)c2ccc(Cl)cc2)CC1 50.4%
CN(C)c1cc[n+](Cc2ccccc2)cc1 50.2%
N=c1c2c3c(sc2ncn1N)CCCCC3 42.9%
N=c1c2c3c(sc2ncn1CCCN1CCOCC1)CCCCC3 72.9%
COc1ccc([N+](=O)[O-])cc1N(CC(O)CN(CC(C)C)CC(C)C)S(=O)(=O)c1ccc(C)cc1 (stereo not drawn) 37.9%
Cc1nc2ccccc2c2oc(C(=O)NCCCN3CCC(C)CC3)cc12 13.8%
O=C(c1ccccc1F)N(Cc1ccccc1)Cc1ccccc1 34.5%
CCN(CC)CCCNC(=O)c1cn(C)c2ccc(S(=O)(=O)N(C)C3CCCCC3)cc2c1=O 32.9%
CCN(CC)CCC(c1cc(OC)c(OC)c(OC)c1)c1c(OC)cc(OC)c2c(-c3ccccc3)cc(=O)oc12 (stereo not drawn) 27.1%
COc1ccc(Nc2cc(C)nc(-n3nc(C)cc3C)n2)cc1 12.6%
O=Cc1ccc(OCc2cn3ccccc3n2)cc1 38.8%
Cc1cc2c(cc1C)[n+](C)cn2CC(O)COCC1CC=CCC1 (stereo not drawn) 80.5%
COc1ccccc1NC(=O)C1=C(C)Nc2nc3ccccc3n2C1c1cccs1 (stereo not drawn) 17.7%
Cc1cc(=O)oc2cc(OCCC[n+]3ccccc3)ccc12 61.4%
O=C(CCC1CCN(C(=O)c2cccc(Cl)c2F)CC1)Nc1ccccc1 24.5%
